This is a sample that favours compounds with a hit; in the whole collection about 22% have one here.
Shiga toxin inh: blocks Shiga toxin action in Vero cells | Vero cells, Shiga toxin protein synthesis inhibition reporter | inhibition, % at 38.7 µM | actives 9.2% (n = 290,000); in the data active = inhibition mostly above about 28%, no sharp cut-off; inactive = mostly below about 43%
LmPK inh: inhibitors of Leishmania mexicana pyruvate kinase. Q27686. purified LmPK, Kinase-Glo ATP luminescence, 1 h. Potency, µM (highest dose often 57.5 µM), usual class: inhibitors. actives 0.37% (n = 290,000). AID 1721
Target sequence (Q27686 whole entry, looked up): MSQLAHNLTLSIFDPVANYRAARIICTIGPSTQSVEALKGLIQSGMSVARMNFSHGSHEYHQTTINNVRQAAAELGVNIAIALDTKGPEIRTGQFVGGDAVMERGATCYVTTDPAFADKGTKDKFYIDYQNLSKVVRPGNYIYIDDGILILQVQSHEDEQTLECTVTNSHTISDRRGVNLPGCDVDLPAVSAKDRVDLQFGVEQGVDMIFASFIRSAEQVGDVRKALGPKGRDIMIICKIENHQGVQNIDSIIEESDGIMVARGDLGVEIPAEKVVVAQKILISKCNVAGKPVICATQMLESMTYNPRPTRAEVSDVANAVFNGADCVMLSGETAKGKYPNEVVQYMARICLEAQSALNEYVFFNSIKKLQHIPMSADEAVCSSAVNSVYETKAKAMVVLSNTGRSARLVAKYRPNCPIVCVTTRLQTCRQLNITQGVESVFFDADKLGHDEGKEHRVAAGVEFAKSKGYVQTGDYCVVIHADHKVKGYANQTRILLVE
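Screened at intermediate enzyme activity to detect both inhibitors and activators: LmPK at 0.1 nM, with a 0.5 nM enzyme column as activation reference. PEP 0.5 mM, ADP 0.1 mM; ATP detected by luminescence after 1 h.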
Pf growth 96h: P. falciparum growth inhibition at 96 hour, primary screen for plastid delayed-death inhibitors; Potency, µM (highest dose often 28.7 µM), actives largely listed as inhibitors; AID 504834; P. falciparum luciferase reporter growth, 96 h; actives 6.9% (n = 320,000)
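Readout is luminescence from an integrated firefly luciferase in P. falciparum. Red cells, 2% hematocrit and 0.05% parasitemia final, were cultured with compound through two parasite generations (96 hours) at 37 C, 5% CO2.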
Pf growth 48h: P. falciparum growth inhibition at 48 hours (one generation) | P. falciparum luciferase growth in erythrocytes, 48 h | Potency, µM (top dose mostly 28.7 µM), actives largely listed as inhibitors | actives 5.9% (n = 310,000)
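Luminescence readout; reporter = integrated firefly luciferase in P. falciparum. RBC culture at 2% hematocrit, 0.1% parasitemia final, 37 C/5% CO2; decreased signal taken as growth inhibition.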
Cycloheximide cs: counter-screen for Shiga toxin inhibitors: cycloheximide protein synthesis inhibition. actives 12% (n = 300,000). cell reporter, cycloheximide protein synthesis inhibition counterscreen. max response, %; in the data active = max response mostly above about 13%, no sharp cut-off; inactive = mostly below about 14%; note: read at 38.3 µM for the half of the compounds with a filed dose
Of the large screens only hits and unclear results are named; the others gave an inactive call; ! = not active in a repeat. Unless noted, calls come from the whole dose curve; as a rule, active = well fitted inhibition curve with a large enough effect; inconclusive = small, poorly fitted or top-dose-only effect, or another doubt; inactive = no such curve, though single readings can be large or run the other way.

COc1ccccc1CNC(=O)c1cccnc1	Pf growth 96h 11.7µM
Nc1c(C(=O)c2ccc(Cl)cc2)oc2ccccc12	Shiga toxin inh 64.9, Cycloheximide cs 32.4
COc1ccccc1-n1c(SCC(=O)N2CCOCC2)nc2ccccc2c1=O	none
Cc1ccc(Cn2cc(SCC(=O)Nc3nccs3)c3ccccc32)cc1	Pf growth 96h inconclusive, Pf growth 48h inconclusive, Cycloheximide cs 24
CC(C)(O)C#Cc1ccc(C(=O)Nc2ccc3c(c2)OCO3)s1	Shiga toxin inh 107, Pf growth 96h inconclusive, Cycloheximide cs 58
Nc1ccn(CC(=O)NCCc2ccccn2)c(=O)n1	none (no result: Shiga toxin inh, LmPK inh, Cycloheximide cs)
Cc1c(C)n(-c2ccccc2)c2ncnc(NCCCN(C)C)c12	none
Cc1cc(C(=O)CN2C(=O)NC3(CCCCC3)C2=O)c(C)n1Cc1ccc2c(c1)OCO2	Shiga toxin inh 95.7, Pf growth 48h inconclusive, Cycloheximide cs 27.3
CC1(C)OC(=O)C(=CNn2cnc3ccccc3c2=O)C(=O)O1	Cycloheximide cs 32
O=C(O)C(Cc1c[nH]c2ccccc12)NS(=O)(=O)c1ccc(Cl)cc1 (configuration not stated)	none
CC1=C(C(N)=O)C(c2cccs2)n2ncnc2N1 (configuration not stated)	Pf growth 48h inconclusive
COC(=O)c1ccccc1NC(=O)CNCCc1ccc(OC)c(OC)c1	none
O=C(CN1CCN(CN2C(=O)NC3(CCCCCC3)C2=O)CC1)Nc1ccc(F)cc1	none (no result: Shiga toxin inh, LmPK inh, Cycloheximide cs)
CN(C)/C=N/C(=S)Nc1cc(Cl)cc(Cl)c1	Pf growth 96h inconclusive
COc1ccc2nc(NC(=O)CCc3cc(OC)c(OC)c(OC)c3)sc2c1	Pf growth 96h 9.28µM, Pf growth 48h inconclusive
COc1ccc2nc(N3CCCC(C(=O)NCCc4ccc(OC)c(OC)c4)C3)sc2c1 (configuration not stated)	Shiga toxin inh 95.1, Pf growth 96h inconclusive, Cycloheximide cs 17.0
COc1ccc(NC(=S)Nc2ccc(C)c(Cl)c2)cc1OC	none
O=C(CSc1nnc(-c2ccccn2)n1Cc1ccccc1)NC1CCCC1	Pf growth 96h inconclusive, Pf growth 48h 8.3µM
CCOC(=O)[C@@H]1[C@H]2COc3ccccc3[C@H]2N2C(=O)N(c3ccc(OC)cc3)C(=O)[C@]12C	Pf growth 96h inconclusive
Oc1ccc(Cl)cc1-c1cc(-c2cccc(Br)c2)n[nH]1	Shiga toxin inh 79, Pf growth 48h 2.9µM, Cycloheximide cs 42 (no result: Pf growth 96h)
COc1ccc(C(=O)NC(=S)Nc2ccccc2F)cc1	Shiga toxin inh 67.4, Pf growth 96h inconclusive, Cycloheximide cs 55.8
O=C(CSc1nc2ccccc2c(=O)[nH]1)Nc1cccc([N+](=O)[O-])c1	Pf growth 96h 1.2µM
CC(=O)c1c(C)oc2ccc(N(C(=O)C3CCCCC3)S(=O)(=O)c3cc([N+](=O)[O-])ccc3C)cc12	Pf growth 96h 3.7µM
CC1(C)Cc2cccc(Oc3ccc(S(=O)(=O)N4CCCCC4)cn3)c2O1	Pf growth 96h inconclusive, Pf growth 48h 13µM
c1ccc(NCc2ccccn2)cc1	Shiga toxin inh 95, Cycloheximide cs 18
O=C(c1ccc([N+](=O)[O-])cc1)N(Cc1ccc(Br)cc1)N1C(=O)CCCC1=O	none (no result: Pf growth 48h)
CCN(CC)S(=O)(=O)c1ccc(NC(=O)c2ccc(Sc3nncn3C)c([N+](=O)[O-])c2)cc1	Pf growth 96h inconclusive, Pf growth 48h 12µM
O=C(NCCS(=O)(=O)N1CCCC1)c1ccccc1	none (no result: Shiga toxin inh, LmPK inh, Cycloheximide cs)
O=C(Nc1sccc1C(=O)N1CCOCC1)c1cccnc1	Pf growth 96h 3.3µM
O=C(NCC(=O)N1CCC(N2CCCCC2)CC1)C1CCCCC1	Pf growth 96h 1.17µM
Cc1ccc(SCC(=O)n2nc(C)cc2C)cc1	none
CCc1cc2c(=O)c(-c3cnn(-c4ccccc4)c3)c(C)oc2c(CN2CCCCC2)c1O	Pf growth 48h 15µM
CCC(CC)C(=O)Nc1cccc(/C(C)=N\NC(=O)c2ccc(C)s2)c1	Cycloheximide cs 14
CC(=O)Nc1nc(C)c(-c2csc(Nc3ccccn3)n2)s1	Shiga toxin inh 89.9, Pf growth 96h inconclusive, Cycloheximide cs 37.3
COc1ccccc1CNC(=O)c1ccc(Br)o1	none
COc1ccc(NC(=S)NC(=O)C2CCCCC2)cc1	none
CCOC(=O)/C(C#N)=C1\SS/C(=C(/C#N)C(=O)OCC)S1	Shiga toxin inh 50.5, Cycloheximide cs 35.4
CC(C)(C)C(=O)NC(=S)NCc1ccccc1	Pf growth 96h 9.3µM
COc1cc(SC)ccc1C(=O)Nc1ccc(OCC(=O)N2CCOCC2)cc1	Shiga toxin inh 61, Cycloheximide cs 17
CC(C)Oc1ccc(C2CC(=O)N(c3ccc(C(=O)O)cc3)C2=O)cc1 (configuration not stated)	none
O=C(CSc1nnnn1-c1ccccc1)CSc1nnnn1-c1ccccc1	Pf growth 96h inconclusive
O=C(COc1ccc([N+](=O)[O-])cc1)NCc1ccncc1	Pf growth 96h inconclusive
CC(C)=CCC1C(=O)N(c2ccccc2)N(c2ccccc2)C1=O	Pf growth 96h 7.6µM, Pf growth 48h inconclusive (no result: Shiga toxin inh, LmPK inh, Cycloheximide cs)
COc1cc(/C=C2\C(=O)N(C)C(=S)N2C)ccc1O	none
C=CCOC(=O)C(C#N)c1nc2ccccc2nc1N1CCN(c2ccccc2OC)CC1 (configuration not stated)	Pf growth 96h 8.3µM, Pf growth 48h 5.9µM
COc1ccccc1-c1nnc(-c2ccc(N3CCOCC3)cc2)o1	Shiga toxin inh 62, Pf growth 96h 1.7µM, Pf growth 48h inconclusive, Cycloheximide cs 35
Cc1ccc(C)c(OCc2nc3ccccc3[nH]2)c1	Shiga toxin inh 88, Cycloheximide cs 43
COc1ccc(S(=O)(=O)N(C(=O)c2ccco2)c2cc3sc(=O)oc3c3ccccc23)cc1	Pf growth 48h inconclusive
CCOC(=O)c1ccc(N(C(=O)CNC(=O)c2ccco2)C(C(=O)NCC2CCCO2)c2ccc(OC)c(OC)c2)cc1 (configuration not stated)	none
COc1ccc([C@@H]2[C@@H]3C(=O)N(C(C)(C)C)C(=O)[C@@H]3[C@]3(Cc4ccc(Cl)cc4)C(=O)N(c4cccc(F)c4)C(=O)N23)cc1	Pf growth 96h 9.28µM, Pf growth 48h 5.86µM (no result: Shiga toxin inh, LmPK inh, Cycloheximide cs)
COc1ccc(C(=O)NCCCNC(=O)c2ccc(C)nc2)cc1	Pf growth 96h inconclusive
COCCCn1c(SCC(=O)N2CCc3ccccc32)nnc1-c1ccco1	Pf growth 96h 11.7µM
O=C(CSc1nnc(-c2ccc(O)cc2)o1)Nc1cccc(O)c1	Pf growth 96h inconclusive, Cycloheximide cs 24.0
CCn1c(COc2ccc(C)cc2)nnc1SCC(=O)NNC(=O)c1ccc(OC)cc1	none
O=C(NCC1COc2ccccc2O1)c1ccc(Cl)c(S(=O)(=O)N2CCCC2)c1 (configuration not stated)	Pf growth 96h 9.28µM, Pf growth 48h 9.28µM (no result: Shiga toxin inh, LmPK inh, Cycloheximide cs)
Cc1c(C(=O)N2CCC3(CC2)OCCO3)sc2ncnc(N3CCN(c4ccccn4)CC3)c12	Pf growth 96h 11.7µM, Pf growth 48h inconclusive
CCC(C)c1ccc(NC(=O)Nc2cccnc2)cc1 (configuration not stated)	Shiga toxin inh 76.4, Pf growth 48h inconclusive, Cycloheximide cs 79.6
CCOC(=O)CCc1c(C)nc(SCc2ccc(C(=O)O)cc2)c(C#N)c1C	none
COc1ccc(CNC(=O)C2CCCN(C(=O)Nc3ccc(OC)cc3)C2)cc1 (configuration not stated)	none
Cc1ccc(OCc2nc(C#N)c(NCCCn3ccnc3)o2)cc1	none (no result: Pf growth 96h)
O=C1C(Cc2ccccc2)Nc2ncnc(N3CCN(c4ccccc4)CC3)c2N1Cc1ccc(Cl)cc1 (configuration not stated)	Pf growth 96h 9.3µM, Pf growth 48h 3.7µM (no result: Shiga toxin inh, LmPK inh, Cycloheximide cs)
CCN(C(=O)CCc1nnc2ccc(NCc3ccco3)nn12)c1ccccc1	Pf growth 96h inconclusive, Pf growth 48h inconclusive
